Results from PubChem BioAssay AID485313 (National Center for Advancing Translational Sciences (NCATS), 2010).
About 7,600 (2.4%) of roughly 320,000 compounds were called active. Entries that show only a call come without a potency. Roughly 3% stayed inconclusive and do not appear here. This is one part of a sample in which actives are shown more often than they occur. Calls come from the whole dose curve; as a rule, active = well fitted activation curve with a large enough effect; inconclusive = small, poorly fitted or top-dose-only effect; inactive = no such curve, though single readings can be large or run the other way.
Potency is the fitted concentration of half-maximal effect.

Assay: qHTS Assay for NPC1 Promoter Activators; note: nearly all actives have a fitted effect of over 60% in size;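 for activation: reporter is driven by a mutant NPC1 promoter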
Details: Huh7 NPC1 promoter luciferase reporter, 24 h; series mostly up to 9.22 µM
Summary of the method: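 Stable NPC1-promoter luciferase Huh7 line; cpd (DMSO) 24 h, 37 °C, 5% CO2; Amplite luciferase reagent 10 min RT; luminescence readout. qHTS format.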
In the case of `CCOCCc1nn2c(=O)cc(CSCC(=O)Nc3cccc(C)c3C)nc2s1`, the Potency is reported as “inactive”.
In the case of `S=C(NNC(=S)NC1CC2C=CC1C2)NC1CC2C=CC1C2` (centres undefined), the Potency is reported as “inactive”.
In the case of `CCOc1ccc(N/C=C/C(=O)c2ccccc2)cc1`, the Potency is reported as 0.316 µM (active).
For `O=C1CC[C@H](O)CCN1[C@H](CSc1ccc(Br)cc1)Cc1ccccc1`, the Potency was “inactive”.
For `Cc1cccc(C)c1NC(=O)CSc1nc2c([nH]1)c(=O)n(C)c(=O)n2C`, the Potency was “inactive”.
In the case of `CCc1ccc2oc(-c3ccc(N)cc3)nc2c1`, the Potency is reported as 0.708 µM (active).
In the case of `Cc1ccc(SCCC(=O)NC(C(C)C)C(C)C)cc1`, the Potency is reported as “inactive”.
In the case of `O=C(NCc1cccnc1)c1cccc(-c2cc3ccccc3oc2=O)c1`, the Potency is reported as “inactive”.
With `Cc1ccc2c(CN3CCN(S(=O)(=O)c4ccccc4C(F)(F)F)CC3)cc(=O)oc2c1` the Potency was “inactive”.
For `CN(C(=O)COc1ncnc2c1cnn2-c1ccccc1)C1CCCCC1`, the Potency was “inactive”.
For `O=S(=O)(NCCCN1CCOCC1)c1ccc(F)c(Cl)c1`, the Potency was “inactive”.
With `CN(C)CCn1c(=S)[nH]c2ccc(Cl)cc2c1=O` the Potency was “inactive”.
For `COCC1CCCN(Cc2nc(-c3ccc4c(c3)OCO4)no2)C1` (centres undefined), the Potency was “inactive”.
In the case of `O=C(Nc1ccccc1Cl)c1ccc2nsnc2c1`, the Potency is reported as 2.24 µM (active).
In the case of `C[C@H](NC(=O)c1ccccc1Cl)C(=O)OCC(=O)N1CCN(c2ccccc2)CC1`, the Potency is reported as “inactive”.
With `COc1ccc(C2Nc3ccccc3C(=O)N2c2ccc(F)cc2)cc1Cn1nnc2ccccc21` (centres undefined) the Potency was “inactive”.
For `C[C@@H](NC(=O)c1nc[nH]c1C(=O)N1CCN(C(=O)OC(C)(C)C)CC1)c1ccccc1`, the Potency was “inactive”.
For `O=C(Nc1cc2ccccc2oc1=O)C1CCCCC1`, the Potency was 0.447 µM (active).
In the case of `COCCN1CCN(C(=O)c2cc(COc3ccc(F)cc3Cl)on2)CC1`, the Potency is reported as “inactive”.
With `CCCCC/C=C/C1=CC(=O)C[C@H](c2ccc(Cl)cc2)C1` the Potency was “inactive”.
In the case of `Cc1ccsc1C(=O)OCC(=O)Nc1cccc(F)c1`, the Potency is reported as “inactive”.
In the case of `Cc1cc(F)ccc1S(=O)(=O)Nc1ccc(C(=O)N(C)Cc2ccco2)cc1`, the Potency is reported as “inactive”.
In the case of `CCCCn1c(N)c(N(CC(C)C)C(=O)c2cnc(C)cn2)c(=O)[nH]c1=O`, the Potency is reported as “inactive”.
In the case of `CC(=O)Nc1ccc(/C=N/NC(=O)c2cccs2)cc1`, the Potency is reported as 2.51 µM (active).
For `Cc1cc(Cl)c2oc(C(=O)N(C)C(C)c3ccccn3)c(C)c2c1` (centres undefined), the Potency was “inactive”.
For `O=C(CSc1ncnc2sccc12)N1CCN(C(=O)c2cccs2)CC1`, the Potency was “inactive”.
With `O=C(Nc1ccccc1)Nc1nc2ccccc2s1` the Potency was 2.82 µM (active).
For `CSCCC(NC(=O)c1ccco1)C(=O)NCCc1ccc(F)cc1` (centres undefined), the Potency was “inactive”.
With `N/C(=N\OC(=O)c1ccc([N+](=O)[O-])cc1)c1ccccn1` the Potency was 0.355 µM (active).
In the case of `Cc1ccccc1OCC(=O)Nc1ccc(S(=O)(=O)N2CCOCC2)cc1`, the Potency is reported as “inactive”.
With `O=C(N/N=C/c1ccco1)c1csc2c1CCCC2` the Potency was “inactive”.
In the case of `CCOC(=O)CC1(NC(=O)c2cc(COc3cncc(Cl)c3)on2)CCCCC1`, the Potency is reported as “inactive”.
With `O=C(CSc1nnc(N2CCOCC2)n1-c1cccc(F)c1)N1CCN(c2ccccn2)CC1` the Potency was “inactive”.
With `Nc1[nH][nH]c(=O)c1N=Nc1ccc2c(c1)OCO2` the Potency was 2.82 µM (active).
For `FC(F)Oc1ccccc1C1CC(c2ccc(Br)s2)Nc2ncnn21` (centres undefined), the Potency was “inactive”.
With `c1ccc2[nH]c(-c3nc4ccccc4[nH]3)nc2c1` the Potency was 1.26 µM (active).
For `COc1ccc(OCCNC(=O)c2cc(C3CC3)nc3c2cnn3C(C)C)cc1`, the Potency was “inactive”.
In the case of `Cc1sc2ncnc(N3CCC(C(=O)Nc4ccc(F)cc4Cl)CC3)c2c1C`, the Potency is reported as “inactive”.
In the case of `O=C(Nc1ccccc1)c1ccc(NC(=O)c2cccs2)cc1`, the Potency is reported as “inactive”.
For `COCCn1c(C)cc(C2=NNC(=Nc3ccc(F)cc3)SC2)c1C`, the Potency was 2.51 µM (active).
With `CC(=NCc1ccco1)C1=C(O)c2ccccc2C1=O` the Potency was “inactive”.
In the case of `CCN1C(=O)[C@@H]2[C@@H](c3ccc(-c4cccc(Cl)c4)cc3)N3CCC[C@@]3(C(=O)OC)[C@@H]2C1=O`, the Potency is reported as “inactive”.
With `Cc1ccc(S(=O)(=O)N2CCCCC2)cc1NC(=O)[C@@H]1CCCN1C(=O)c1cccs1` the Potency was “inactive”.
With `COc1ccc(-c2noc(CNC(=O)C(C)Oc3ccccc3)n2)cc1` (centres undefined) the Potency was “inactive”.
In the case of `Cc1cnc(NC(=O)c2ccccn2)s1`, the Potency is reported as 0.447 µM (active).
For `Cc1ccc(-n2c(C)cc(C(=O)CN3C(=O)C(=O)N(C4CCCC4)C3=O)c2C)cc1`, the Potency was “inactive”.
For `O=[N+]([O-])c1cc(S(=O)(=O)NCCc2ccccn2)ccc1Cl`, the Potency was “inactive”.
For `N#Cc1nc(Cc2cccc3ccccc23)oc1NCc1ccc2c(c1)OCO2`, the Potency was “inactive”.
In the case of `CCOC(=O)c1sc(NC(=O)C2CSC3(C)CCC(=O)N23)nc1C` (centres undefined), the Potency is reported as “inactive”.
With `O=c1c2cc(-c3ccccc3)sc2nc2n1N=C(c1cccs1)CS2` the Potency was 3.16 µM (active).
For `COCc1c(C(=O)OCC(=O)Nc2ccc(OC(F)F)cc2)oc2ccccc12`, the Potency was “inactive”.
With `Cc1ccc(S(=O)(=O)N2CCOCC2)cc1NC(=O)COC(=O)c1cnccn1` the Potency was “inactive”.
For `Cc1ccc(SCC(=O)c2cc(C)c(OC(=S)N(C)C)c(C)c2)cc1`, the Potency was 2.51 µM (active).
With `c1ccc2cc(CCCc3cc4ccccc4cn3)ncc2c1` the Potency was “inactive”.
With `Cc1cccc(-n2ncc(Cl)c(Cl)c2=O)c1` the Potency was “inactive”.
For `Cc1cc(NC(=O)c2ccc(F)cc2)ccc1NC(=O)c1ccco1`, the Potency was “inactive”.
For `CCOC(=O)c1cc2c(nc1NC(=S)Nc1ccccc1)CC(C)(CC)OC2` (centres undefined), the Potency was “inactive”.
With `Cn1ccsc1=NC(=O)c1cc(S(=O)(=O)N2CCOCC2)ccc1Cl` the Potency was “inactive”.
In the case of `COc1cc(Cl)ccc1OCc1cc(C(=O)N2CC[C@@H]3CCCC[C@H]3C2)no1`, the Potency is reported as “inactive”.
With `Cc1ccc(C(=O)Oc2coc(CSc3nnc(NC(=O)c4cccs4)s3)cc2=O)cc1C` the Potency was “inactive”.
For `CCOC(=O)c1cn(CC(=O)Nc2ccc(C(C)C)cc2)nn1`, the Potency was “inactive”.
In the case of `CC(C)(C)NC(=O)Cn1nnc(-c2ccccc2Cl)n1`, the Potency is reported as 3.98 µM (active).
With `CS(=O)(=O)c1ccc2nc(NC(=O)C3CCCCC3)sc2c1` the Potency was “inactive”.
With `Cc1cccc(C)c1NC(=O)COC(=O)c1c(C)nn(-c2ccccc2)c1C` the Potency was “inactive”.
For `Cc1ccc(NC(=O)CCCNC(=O)c2ccc(Cl)cc2)cc1S(=O)(=O)N1CCCCC1`, the Potency was “inactive”.
For `CN1CCN(c2ccc(NC(=O)c3cc(Cl)c4c(c3)OCCO4)cc2)CC1`, the Potency was “inactive”.
With `O=C(C[n+]1cc(Br)cc2ccccc21)c1ccc(F)cc1` the Potency was “inactive”.
With `Cc1cccc(NC(=O)c2ccccc2NC(=O)C(C)(C)C)n1` the Potency was “inactive”.
In the case of `Cc1ccccc1-n1c(C)cc(/C=C2\NC(=O)NC2=O)c1C`, the Potency is reported as 3.55 µM (active).
